From PubChem BioAssay AID1159580 (chemical genetic matrix, 2015)
Several values for one entry are separate records, joined by “and”; a condition that tells them apart may be missing. Identical values can stand only once. Screen size: about 5,500 compounds; about 2,000 (36%) were called active. Inconclusive results (about 18%) are left out. Cut-off read from the data, not from the text of the source: active = normalized growth mostly below about 0.91 (no sharp cut-off); inconclusive = no clear call, values can overlap the other calls; inactive = mostly above about 0.92. The list shows a part of the results.

Assay: chemical genetic growth profiling, strain panel (AID 1159580);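 note: tested at 20 µM; growth read once vehicle control cultures reached saturation at 30 °C; 1 = growth at the plate median or of vehicle wells; lower values mean less growth of the strain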
Settings: S. cerevisiae deletion strains, growth OD

Measured: normalized growth

CC(=O)O[C@]1(C(C)=O)CCC2C3C[C@H](C)C4=CC(=O)CC[C@]4(C)C3CC[C@@]21C (stereo partly drawn)
active: locus YDR137W, strain rgp1, active compounds read low 0.839 | locus YDR392W, strain spt3, active compounds read low 0.635 | locus YHR142W, strain chs7, active compounds read low 0.841
inactive: locus YAL021C, strain ccr4, active compounds read low 1 | locus YAL026C, strain drs2, active compounds read low 0.992 | locus YAL030W, strain snc1, active compounds read low 0.968 | locus YBL061C, strain skt5, active compounds read low 0.964 | locus YBR009C, strain hhf1, active compounds read low 0.955 | locus YBR021W, strain FUR4, active compounds read low 0.993 | locus YBR023C, strain chs3, active compounds read low 0.924 | locus YBR171W, strain sec66, active compounds read low 0.95 | locus YBR229C, strain ROT2, active compounds read low 0.993 | locus YBR231C, strain swc5, active compounds read low 0.971 | locus YBR279W, strain paf1, active compounds read low 0.97 | locus YCL011C, strain gbp2, active compounds read low 0.931 | locus YCL016C, strain dcc1, active compounds read low 0.916 | locus YCL029C, strain bik1, active compounds read low 0.957 | locus YCL061C, strain MRC1, active compounds read low 0.965 | locus YCL069W, strain vba3, active compounds read low 0.958 | locus YCR088W, strain abp1, active compounds read low 0.961 | locus YDL005C, strain med2, active compounds read low 0.959 | locus YDL035C, strain GPR1, active compounds read low 1.01 | locus YDL040C, strain nat1, active compounds read low 0.971 | locus YDL074C, strain BRE1, active compounds read low 0.983 | locus YDL101C, strain DUN1, active compounds read low 0.993 | locus YDL185W, strain tfp1, active compounds read low 0.956 | locus YDL192W, strain arf1, active compounds read low 0.966 | locus YDR001C, strain nth1, active compounds read low 0.97 | locus YDR069C, strain doa4, active compounds read low 0.992 | locus YDR101C, strain arx1, active compounds read low 0.999 | locus YDR150W, strain NUM1, active compounds read low 0.99 | locus YDR159W, strain sac3, active compounds read low 0.971 | locus YDR162C, strain NBP2, active compounds read low 0.993 | locus YDR195W, strain ref2 1.07 | locus YDR297W, strain sur2, active compounds read low 0.971 | locus YDR318W, strain mcm21, active compounds read low 0.961 | locus YDR334W, strain swr1, active compounds read low 0.96 | locus YDR335W, strain msn5, active compounds read low 0.971 | locus YDR388W, active compounds read low 0.989 | locus YDR502C, strain sam2, active compounds read low 0.954 | locus YEL003W, strain gim4, active compounds read low 0.987 | locus YEL037C, strain rad23, active compounds read low 0.962 | locus YEL061C, strain CIN8 (second series), active compounds read low 0.97 | locus YEL061C, strain CIN8, active compounds read low 0.991 | locus YER015W, strain faa2, active compounds read low 0.969 | locus YER016W, strain bim1, active compounds read low 0.975 | locus YER110C, active compounds read low 0.96 | locus YER111C, strain swi4, active compounds read low 0.96 | locus YER155C, strain BEM2 (second series), active compounds read low 0.976 | locus YER155C, strain BEM2, active compounds read low 0.98 | locus YER167W, strain BCK2, active compounds read low 0.977 | locus YFR010W, strain ubp6, active compounds read low 0.981 | locus YGL078C, strain dbp3, active compounds read low 0.982 | locus YGL086W, strain mad1, active compounds read low 0.995 | locus YGL167C, strain pmr1, active compounds read low 0.948 | locus YGL173C, strain kem1, active compounds read low 0.969 | locus YGL227W, strain vid30, active compounds read low 0.969 | locus YGL240W, strain doc1, active compounds read low 0.98 | locus YGL248W, strain PDE1, active compounds read low 0.992 | locus YGL253W, strain hxk2, active compounds read low 0.91 | locus YGR135W, strain pre9, active compounds read low 0.912 | locus YGR252W, strain gcn5, active compounds read low 0.926 | locus YHR013C, strain ard1, active compounds read low 0.968 | locus YHR027C, strain rpn1, active compounds read low 0.984 | locus YHR030C, strain SLT2, active compounds read low 0.997 and 0.999 | locus YHR079C, strain IRE1 (second series), active compounds read low 0.979 | locus YHR079C, strain IRE1, active compounds read low 0.98 | locus YHR094C, strain hxt1, active compounds read low 0.991 | locus YHR129C, strain ARP1, active compounds read low 0.993 | locus YHR200W, strain rpn10, active compounds read low 0.982 | locus YIL066C, strain RNR3, active compounds read low 0.991 | locus YIL073C, strain SPO22, active compounds read low 0.932 | locus YIL125W, strain kgd1, active compounds read low 0.996 | locus YIR030C, strain dcg1, active compounds read low 0.962 | locus YJL092W, strain hpr5, active compounds read low 0.964 | locus YJL095W, strain BCK1 (second series), active compounds read low 0.953 | locus YJL095W, strain BCK1, active compounds read low 0.961 and 1 | locus YJL115W, strain asf1, active compounds read low 0.969 | locus YJL129C, strain trk1, active compounds read low 0.902 | locus YJL134W, strain LCB3, active compounds read low 0.993 | locus YJL154C, strain vps35, active compounds read low 0.964 | locus YJL164C, strain tpk1, active compounds read low 0.97 | locus YJL166W, strain qcr8, active compounds read low 0.926 | locus YJL168C, strain set2, active compounds read low 0.985 | locus YJL187C, strain SWE1 (second series), active compounds read low 0.985 | locus YJL187C, strain SWE1, active compounds read low 0.976 | locus YJR043C, strain POL32, active compounds read low 1.03 | locus YJR066W, strain TOR1, active compounds read low 0.958
